Measurements as given in PubChem BioAssay (Tox21).
The source made the active and inactive calls. The call rests on the fitted dose curve; in most records, active means well fitted curve in the direction sought with a large enough effect in the repeat runs; inconclusive means weak or mixed curves; inactive means flat fitted curve, though single readings scatter.

Assay: qHTS assay to test for compound auto fluorescence at 535 nm (green) in HEK293 cell free culture (AID 720682)
Conditions: cell-free medium, green autofluorescence 485/535 nm; series mostly up to 91.3 µM; activity change: at the top concentration
Source text: U.S. Tox21 Program National Center for Advancing Translational Sciences [NCATS] NIH Chemical Genomics Center [NCGC] U.S. Environmental Protection Agency [EPA] National Institutes of Environmental Health Sciences [NIEHS] National Toxicology Program [NTP] U.S. Food and Drug Administration [FDA] Tox21 Assay Overview: Compound auto fluorescence often interferes with screening of the compound library against various biological targets and signaling pathways. Some of these compounds may have fluorophoric properties. Such properties may interfere with the assay outputs resulting in false positives and/or negatives. To decrease such complications and ensure the compound activities are relevant in terms of biological response, the Tox21 10K compound library was screened for auto fluorescence. From the fluorophores used as reporter signals in our screening assays, the auto fluorescence equivalencies of compounds against three fluorophores have been evaluated: Triamterene, Fluorescein and Rose Bengal sodium for blue, green and red fluorescence, respectively. The fluorescence intensities were measured using Excitation/Emission wavelengths at 405/460nm, 485/535nm and 540/590nm for blue, green and red labels, respectively. This assay includes the green fluorescence data.
Tox21 Assay Protocol Summary: 5 uL of culture medium (DMEM containing 10% FBS) per well was dispensed into black wall/clear bottom 1536-well plates using a Multidrop Combi Dispenser (ThermoFisher Scientific, Waltham, MA). After 23 nL compound or DMSO vehicle was transferred into assay plate by a pintool work station (Kalypsys, San Diego, CA), fluorescence intensities in the assay plates were measured by an Envision (PerkinElmer, Shelton, CT) plate reader using three labels for measuring blue, green and red fluorescence at […] 460, 535 and 590nm respectively.
On the % scale 0 is the no-effect control and ±100 the full control effect.

SMILES | activity change | Potency
Cc1ccc(O)c(N)c1 | 0.0013% (inactive) | –
NC(=O)c1cccc([N+](=O)[O-])c1 | 0.0109% (inactive) | –
COc1ccc(NC(=O)CC(C)=O)cc1 | -0.0154% (inactive) | –
O=C(/C=C/c1ccc(O)c(O)c1)O[C@@H](C(=O)O)[C@@H](OC(=O)/C=C/c1ccc(O)c(O)c1)C(=O)O | 0.515% (inactive) | –
COc1ccc(-c2coc3cc(O)ccc3c2=O)cc1 | -0.0371% (inactive) | –
Cc1nc(-c2ccc(Cl)cc2)oc1COC(C)(C)C(=O)O | 0.0731% [at 46 µM, stronger effect = higher value] (inactive) | –
CCC(CC)C(C)CCOC(C)=O (stereo not given) | -0.0475% (inactive) | –
CN(C)C(=O)COC(=O)Cc1ccc(OC(=O)c2ccc(N=C(N)N)cc2)cc1 | -0.0358% [at 46 µM, stronger effect = higher value] (inactive) | –
CN1CCN(Cc2cc(-c3ccc4[nH]c(=O)oc4c3)co2)[C@@H](c2ccc(F)cc2)C1 | 0.0113% (inactive) | –
Cc1nc2n(c(=O)c1CCN1CCC(c3noc4cc(F)ccc34)CC1)CCCC2 | 0.0028% [at 46 µM, stronger effect = higher value] (inactive) | –
CCc1ccc(Br)cc1 | 0.0077% [at 95.7 µM, stronger effect = higher value] (inactive) | –
CCCNCCC | -0.0523% (inactive) | –
O=C(O)c1ccc2cc(C(=O)O)ccc2c1 | -0.0256% (inactive) | –
CC(C)=CCC1=C(O)c2ccccc2C(=O)C1=O | -0.282% (inactive) | –
CN1CCN2c3ccccc3Cc3ccccc3C2C1 (stereo not given) | -0.0076% [at 46 µM, stronger effect = higher value] (inactive) | –
CC1(C)CCC[C@]2(C)[C@H]3CCO[C@]3(C)CC[C@@H]12 | 0.0089% (inactive) | –
Cl[Si](Cl)(c1ccccc1)c1ccccc1 | 0.0413% [at 95.7 µM, stronger effect = higher value] (inactive) | –
CC(C)(C)C1CCC(=O)CC1 | -0.0136% (inactive) | –
Cc1ccc(C(C)C)cc2c(C)ccc1-2 | 0.0488% [at 46 µM, stronger effect = higher value] (inactive) | –
CC(CO)Oc1ccccc1 (stereo not given) | -0.116% [at 95.7 µM, stronger effect = higher value] (inactive) | –

SMILES | activity change | Potency
Cc1cc(=O)oc2cc(O)cc(O)c12 | -0.196% (inactive) | –
COC(=O)Nc1nc2ccc(C(=O)c3ccccc3)cc2[nH]1 | -0.0263% [at 18.6 µM, stronger effect = higher value] (inactive) | –
CCC(=O)C(=O)CC | -0.0142% [at 95.7 µM, stronger effect = higher value] (inactive) | –
CCCCOC(=O)CC | 0.0018% (inactive) | –
O=C(O)c1cc(O)c2ccccc2c1O | -0.0479% (inactive) | –
Cc1ccc(-c2ccccc2)cc1 | -0.03% (inactive) | –
COc1cc(C)ccc1O | 0.0943% (inactive) | –
CCCC(=O)OC(C)(C)Cc1ccccc1 | -0.288% (inactive) | –
COC(=O)c1ccccc1OC | 0.07% (inactive) | –
C=CCCC(=O)/C=C/C1C(C)=CCCC1(C)C (stereo not given) | -0.0689% (inactive) | –
C1CCC(SSC2CCCCC2)CC1 | 0.0338% (inactive) | –
O=C(O)[C@H](O)[C@@H](O)[C@H](O[C@@H]1O[C@H](CO)[C@H](O)[C@H](O)[C@H]1O)[C@H](O)CO | -0.0154% [at 18.6 µM, stronger effect = higher value] (inactive) | –
Clc1nnc(Cl)c2ccccc12 | -0.0056% (inactive) | –
Cc1cccc2cccnc12 | -0.0563% (inactive) | –
C=CCn1c(=O)n(CC=C)c(=O)n(CC=C)c1=O | -0.0298% (inactive) | –
COC(=O)c1ccccc1C | 0.0776% (inactive) | –
Nc1nc(-c2ccccc2)cs1 | 0.0153% (inactive) | –
Oc1ccccc1O | – | inactive
O=C(O)c1cc(N=Nc2ccc([N+](=O)[O-])cc2)ccc1O | -0.063% (inactive) | –
Clc1ccnc(Cl)n1 | -0.0151% [at 95.7 µM, stronger effect = higher value] (inactive) | –
